Where “and” joins values, the source holds several entries; their conditions need not be identical. Equal entries are not always repeated. Some structures have more than one record in an assay (separate samples or runs), and their calls can disagree. Calls of active or inactive are those of the source. The calls were made as follows: active = hit-call score of the fitted dose curve at least 0.9, where 1 is the maximum; inactive = score below 0.9.

Results on 15 compounds are retold here after PubChem BioAssay (EPA / NIEHS).

A short description of assay [1]: BSK_hDFCGF_SRB: Viability Assessment in the BioMAP Diversity Plus: hDFCGF Assay (AID 2283061).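 Also: cells exposed to compound for 24 h before the read.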 As to conditions: primary human foreskin fibroblasts. The method in brief: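 Readout is SRB absorbance at 560 nm, reflecting total protein in parallel cultures of human foreskin fibroblasts harvested 24 h after chemical dosing. Activity was fitted bidirectionally relative to DMSO.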

Read-out in assay [2]: TIMP metallopeptidase inhibitor 1 (TIMP1), TIMP1 (gene 7076)
Description: BSK_hDFCGF_TIMP1: BioMAP Diversity Plus: hDFCGF Assay for TIMP metallopeptidase inhibitor 1 (TIMP1) Biomarker Activity (AID 2283062). As to conditions: primary human foreskin fibroblasts; actives raise or lower the signal. Put shortly:
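Human skin fibroblasts (primary), hDFCGF system; compound exposure 24 h; TIMP-1 by ELISA; bidirectional fit vs DMSO negative control; overt cytotoxicity by SRB in parallel wells.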

Read-out in assay [3]: Monokine induced gamma interferon (MIG), CXCL9 (gene 4283)
Briefly: BSK_hDFCGF_MIG: BioMAP Diversity Plus: hDFCGF Assay for Monokine induced gamma interferon (MIG) Biomarker Activity (AID 2283063). As to conditions: primary human foreskin fibroblasts; actives raise or lower the signal. The method in brief:
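Chemicals were added to primary human foreskin fibroblast cultures, which were sampled 24 h later. MIG levels were then quantified by ELISA and responses fitted in both directions relative to DMSO.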

Read-out in assay [4]: Matrix Metallopeptidase 1 (MMP1), MMP1 (gene 4312)
Description: BSK_hDFCGF_MMP1: BioMAP Diversity Plus: hDFCGF Assay for Matrix Metallopeptidase 1 (MMP1) Biomarker Activity (AID 2283064). Conditions: primary human foreskin fibroblasts; actives raise or lower the signal. The method in brief:
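Human foreskin fibroblasts exposed to chemical for 24 h; MMP1 detected by ELISA, with DMSO as baseline for bidirectional fitting.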

Read-out in assay [5]: Vascular cell adhesion molecule 1 (VCAM1), VCAM1 (gene 7412)
Briefly: BSK_hDFCGF_VCAM1: BioMAP Diversity Plus: hDFCGF Assay for Vascular cell adhesion molecule 1 (VCAM1) Biomarker Activity (AID 2283065).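 As to AC50: VCAM-1 protein level quantified by ELISA after 24 h chemical exposure.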 Conditions: primary human foreskin fibroblasts; actives raise or lower the signal. The method in brief:
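Human foreskin fibroblast primary cells, chemical exposure 24 h; VCAM-1 by ELISA; bidirectional fit, DMSO = negative control/baseline.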

Read-out in assay [6]: Plasminogen activator inhibitor-1 (PAI1), SERPINE1 (gene 5054)
Briefly: BSK_hDFCGF_PAI1: BioMAP Diversity Plus: hDFCGF Assay for Plasminogen activator inhibitor-1 (PAI1) Biomarker Activity (AID 2283066). Conditions: primary human foreskin fibroblasts; actives raise or lower the signal. The method in brief:
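PAI-1 levels in human dermal foreskin fibroblasts were quantified by ELISA 24 h after dosing, with gain or loss analysed against DMSO. Overt cytotoxicity was checked by sulforhodamine B total-protein staining in parallel cultures.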

Read-out in assay [7]: Intercellular Adhesion Molecule 1 (ICAM1), ICAM1 (gene 3383)
Briefly: BSK_KF3CT_ICAM1: BioMAP Diversity Plus: KF3CT Assay for Intercellular Adhesion Molecule 1 (ICAM1) Biomarker Activity (AID 2283067). As to conditions: primary human keratinocytes with fibroblasts; actives raise or lower the signal. The method in brief:
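ICAM-1 levels are measured by ELISA 24 h after dosing a primary human co-culture of keratinocytes and foreskin fibroblasts. Activity in either direction is fitted relative to DMSO vehicle.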

Read-out in assay [8]: Interferon-gamma inducible Protein 10 (IP10), CXCL10 (gene 3627)
Briefly: BSK_KF3CT_IP10: BioMAP Diversity Plus: KF3CT Assay for Interferon-gamma inducible Protein 10 (IP10) Biomarker Activity (AID 2283068). As to conditions: primary human keratinocytes with fibroblasts; actives raise or lower the signal. The method in brief: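 KF3CT co-culture (keratinocytes + foreskin fibroblasts), 24 h compound, IP-10 by ELISA; bidirectional fit vs DMSO baseline.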

Assay [9] in a line: BSK_KF3CT_SRB: Viability Assessment in the BioMAP Diversity Plus: KF3CT Assay (AID 2283069).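 Also: read 24 h after compound addition; fitted for both signal gain and loss against DMSO baseline.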 Conditions: primary human keratinocytes with fibroblasts. Put shortly: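 Overt cytotoxicity is assessed as total protein by sulforhodamine B staining in parallel human skin co-cultures at 24 h after dosing. DMSO serves as negative control and baseline.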
Read-out in assay [10]: Interleukin-1 alpha (IL1a), IL1A (gene 3552)
Description: BSK_KF3CT_IL1a: BioMAP Diversity Plus: KF3CT Assay for Interleukin-1 alpha (IL1a) Biomarker Activity (AID 2283070). As to conditions: primary human keratinocytes with fibroblasts; actives raise or lower the signal. The method in brief: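 Readout is IL-1a level by ELISA, compared bidirectionally with DMSO as baseline. Cells: human keratinocytes co-cultured with foreskin fibroblasts, harvested 24 h post-dose.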

Turning to `OCC(F)(F)C(F)(F)C(F)(F)CO`, the outcome in assay [1], in assay [2], in [3], in assay [4], in [5] and in assay [6] was inactive. Further, the outcome in assay [7], in assay [8], in assay [9] and in [10] was inactive.
As to `FC(F)(F)C(F)(F)C(F)(F)C(F)(F)C(F)(F)C(F)(F)CC[Si](Cl)(Cl)Cl`, the outcome in [1], in assay [2], in assay [3], in assay [4], in assay [5] and in [6] was inactive. Further, the outcome in assay [8], in assay [9] and in assay [10] was inactive.
`O=C(O)C(F)(F)C(F)(F)C(F)(F)OC(F)(C(F)(F)F)C(F)(F)F`: the result in assay [1], in assay [2], in [3], in assay [4], in assay [5] and in assay [6] was inactive. Moreover, the result in [7], in [8], in [9] and in assay [10] was inactive.
Regarding `CCN(CC)c1ccc(C=O)c(O)c1`, the outcome in [1], in assay [2], in assay [3], in assay [4], in assay [5] and in [6] was inactive. Further, the result in [7], in assay [8], in assay [9] and in assay [10] was inactive.
Take `O=S(=O)(O)CCC(F)(F)C(F)(F)C(F)(F)C(F)(F)C(F)(F)C(F)(F)C(F)(F)C(F)(F)F`: the AC50 – broadly, the midpoint of the concentration-response curve, whichever way the signal moves – in assay [1] was 54.3 µM (active) and 24.7 µM (active); in assay [4] it was 30 µM (active); in [10], 7.84 µM (active). In addition, the result in [2], in [3], in assay [4], in assay [5], in assay [6] and in assay [8] was inactive. The result in assay [9] and in [10] was inactive.
With `O=C(c1ccccc1)c1ccc(O)cc1O`, the result in assay [1], in assay [2], in assay [3], in assay [4], in assay [5] and in assay [6] was inactive. Besides, the outcome in assay [7], in assay [8], in assay [9] and in [10] was inactive.
As for `FC(F)(F)C(F)(F)C(F)(F)CC1CO1` (stereo unspecified), the outcome in assay [1], in [2], in assay [3], in assay [4], in [5] and in assay [6] was inactive. Further, the result in [7], in assay [8], in assay [9] and in assay [10] was inactive. Besides, the AC50 in [3] is 6.18 µM (active).
`NC(=O)C(F)(F)C(F)(F)C(F)(F)F`: the result in assay [1], in [2], in assay [3], in [4], in assay [5] and in [6] was inactive. In addition, the result in assay [7], in assay [8], in assay [9] and in assay [10] was inactive.
As for `OCCCC(F)(F)C(F)(F)C(F)(F)C(F)(F)C(F)(F)C(F)(F)C(F)(F)C(F)(F)F`, the AC50 is 9.4 µM (active) and 6.19 µM (active) in assay [1]; 9.8 µM (active) and 11.3 µM (active) in assay [2]; 12.5 µM (active) and 12 µM (active) in assay [3]; 19 µM (active) and 13.3 µM (active) in assay [4]; 9.41 µM (active) and 6.1 µM (active) in [5]; 6.66 µM (active) and 5.89 µM (active) in assay [6]. In addition, the AC50 was 12.8 µM (active) and 11.7 µM (active) in assay [7]; 12.8 µM (active) and 9.49 µM (active) in [8]; 8.92 µM (active) and 10.7 µM (active) in [9]; 11 µM (active) and 8.25 µM (active) in [10].
Regarding `NC(=O)C(F)(F)C(F)(F)C(F)(F)C(F)(F)C(F)(F)C(F)(F)C(F)(F)F`, the outcome in assay [1], in assay [2], in [3], in assay [4], in assay [5] and in [6] was inactive. In addition, the result in assay [7], in [8], in [9] and in [10] was inactive.
With `CCOC(C=C(C)CCC=C(C)C)OCC`, the AC50 was 33.2 µM (active) in [1]; 20 µM (active) in assay [2]; 27.3 µM (active) in assay [3]; 32.4 µM (active) in [4]; 20 µM (active) in assay [5]; 20 µM (active) in [6]. The AC50 is 34.5 µM (active) in assay [8], 34.8 µM (active) in assay [9] and 26 µM (active) in [10]. Moreover, the outcome in assay [7] was inactive.
As for `NC(=O)C(F)(F)C(F)(F)C(F)(F)C(F)(F)C(N)=O`, the outcome in [1], in [2], in [3], in assay [4], in assay [5] and in assay [6] was inactive. In addition, the result in assay [7], in [8], in assay [9] and in assay [10] was inactive.
For `CCN(CCO)S(=O)(=O)C(F)(F)C(F)(F)C(F)(F)C(F)(F)C(F)(F)C(F)(F)C(F)(F)C(F)(F)F`, the AC50 was 21.9 µM (active) and 2.95 µM (active) in assay [1]; 22.1 µM (active) and 19.1 µM (active) in assay [3]; 50.1 µM (active) in assay [4]; 30 µM (active) and 12.8 µM (active) in [5]; 37.2 µM (active) and 25.4 µM (active) in assay [6]; 33.7 µM (active) and 30 µM (active) in assay [8]. Moreover, the AC50 in [10] is 20.8 µM (active) and 30 µM (active). Also, the result in assay [2], in assay [4] and in assay [9] was inactive.
Regarding `NCC(F)(F)C(F)(F)C(F)(F)C(F)(F)C(F)(F)C(F)(F)C(F)(F)C(F)(F)F`, the result in assay [1], in [2], in assay [3], in [4], in assay [5] and in assay [6] was inactive. Also, the outcome in assay [7], in [8], in [9] and in assay [10] was inactive.
Consider `Cc1cnccn1`, for which the outcome in assay [1], in [2], in assay [3], in assay [4], in assay [5] and in [6] was inactive. The result in [7], in assay [8], in assay [9] and in assay [10] was inactive.
